Experimental data published in the supplement of paper PMC13380429.

Test system: Vero E6 infected with SARS-CoV-2
Assay: inhibition of SARS-CoV-2 cytopathic effect; higher = more antiviral protection, active = above 15
Details: 48 h

Measured: inhibition of SARS-CoV-2 cytopathic effect

O=C1NC(=O)C(c2ccccc2)(c2ccccc2)N1 [phenytoin]
inactive: 1 nM -2.48% | 8.33 nM 0.49% | 100 nM -0.76% | 833.33 nM -0.84% | 10000 nM 0.37%

C[N+]1(C)CCc2cc3c(cc2[C@H]1[C@@H]1OC(=O)c2c1ccc1c2OCO1)OCO3 [bicuculline-methochloride-(-)]
inactive: 1 nM -4.58% | 8.33 nM 0.48% | 100 nM 0.65% | 833.33 nM 3.59% | 10000 nM -2.23%

O=C(CN1C2=NCCN2c2ccccc21)c1ccc(-c2ccccc2)cc1
inactive: 1 nM -0.77% | 8.33 nM 3.75% | 100 nM 1.71% | 833.33 nM -0.84% | 10000 nM 14.8%

COc1cc(OC)c(C(=O)CCCCN2CCC3(CC2)NC(=O)NC3=O)cc1NS(=O)(=O)c1ccc(C(F)(F)F)cc1
inactive: 1 nM 0.4% | 8.33 nM 0.2% | 100 nM -0.19% | 833.33 nM 0.81% | 10000 nM 0.94%

CC(=O)OCC(=O)[C@@]12N=C(C)O[C@@H]1C[C@H]1[C@@H]3CCC4=CC(=O)C=C[C@]4(C)[C@H]3[C@@H](O)C[C@@]12C [Deflazacort (Calcort)]
inactive: 1 nM 2.25% | 8.33 nM -0.15% | 100 nM -11.5% | 833.33 nM 2.17% | 10000 nM 0.96%

CCN(CC)CCOC(=O)C1(c2ccccc2)CCCC1 [caramiphen]
inactive: 1 nM -4.57% | 8.33 nM -4.75% | 100 nM -1.97% | 833.33 nM -0.96% | 10000 nM -3.45%

CCCCc1ccc2[nH]c(NC(=O)OC)nc2c1 [parbendazole]
inactive: 1 nM 0.24% | 8.33 nM 0.63% | 100 nM -0.29% | 833.33 nM -0.99% | 10000 nM -1.63%

C[C@]12CC[C@H]3[C@@H](CCC4=CC(=O)CC[C@@]43C)[C@@H]1CC[C@@H]2O
inactive: 1 nM 0.04% | 8.33 nM 2.66% | 100 nM 3.91% | 833.33 nM -1.25% | 10000 nM -0.6%

Cc1nc(Nc2n[nH]c3c2CN(C(=O)N[C@H](CN(C)C)c2ccccc2)C3(C)C)c2sccc2n1
inactive: 1 nM 3.94% | 8.33 nM -1.34% | 100 nM -3.76% | 833.33 nM -4.38% | 10000 nM -7.39%

C1CCC(NC2CCCCC2)CC1 [dicyclohexylamine]
inactive: 1 nM 2.51% | 8.33 nM 6.58% | 100 nM 13.2% | 833.33 nM 0.43% | 10000 nM -2.8%

O=C1N(c2ccccc2)c2ccccc2C1(Cc1ccncc1)Cc1ccncc1 [linopirdine]
inactive: 1 nM 2.06% | 8.33 nM 0.32% | 100 nM 1.23% | 833.33 nM -0.29% | 10000 nM 1.14%

Cc1cc2sc(NC(=O)Cc3ccccc3)nc2cc1Cl
inactive: 1 nM 2.05% | 8.33 nM 2.12% | 100 nM 2.19% | 833.33 nM 0.81% | 10000 nM 3.87%

N[C@H](CO)C(=O)O [D-serine]
inactive: 1 nM -1.38% | 8.33 nM 1.46% | 100 nM -1.84% | 833.33 nM -1.45% | 10000 nM 1.69%

Cc1ccc(N(CC2=NCCN2)c2cccc(O)c2)cc1 [phentolamine]
inactive: 1 nM -1.41% | 8.33 nM 0.07% | 100 nM -0.25% | 833.33 nM 1.86% | 10000 nM -4.23%

CCCCC(F)(F)[C@@]1(O)CC[C@H]2[C@@H](CC(=O)[C@@H]2CCCCCCC(=O)O)O1 [lubiprostone]
inactive: 1 nM -0.41% | 8.33 nM -0.13% | 100 nM -0.73% | 833.33 nM -1.89% | 10000 nM -0.01%

CC(Cc1ccccc1)(NC(=O)CN)c1ccccc1 (stereo not given) [remacemide]
inactive: 1 nM 0.2% | 8.33 nM 0.62% | 100 nM -0.89% | 833.33 nM 0.88% | 10000 nM 0.24%

O=C(CCN1CCN(C(=O)OCc2cc(Cl)cc(Cl)c2)CC1)c1ccc2[nH]c(=O)oc2c1
inactive: 1 nM 3.18% | 8.33 nM 5.29% | 100 nM 2.77% | 833.33 nM 4.56% | 10000 nM 1.71%

C[C@H]1O[C@@H](O[C@H]2[C@@H](O)C[C@H](O[C@H]3[C@@H](O)C[C@H](O[C@H]4CC[C@@]5(C)[C@H](CC[C@@H]6[C@@H]5C[C@@H](O)[C@]5(C)[C@@H](C7=CC(=O)OC7)CC[C@]65O)C4)O[C@@H]3C)O[C@@H]2C)C[C@H](O)[C@@H]1O [digoxin]
inactive: 1 nM -0.14% | 8.33 nM -0.96% | 100 nM -7.12% | 833.33 nM -13.3% | 10000 nM -14.5%

Fc1ccc(C(OCCN2CCN(CCCc3ccccc3)CC2)c2ccc(F)cc2)cc1 [vanoxerine]
inactive: 1 nM -2.38% | 8.33 nM -0.72% | 100 nM 2.06% | 833.33 nM -3.95% | 10000 nM -11.6%

Nc1ncnc2c1c(-c1ccc(Cl)cc1)nn2-c1cccc(-c2cnnn2Cc2cccc(-c3ccccc3)c2)c1
inactive: 1 nM -2.81% | 8.33 nM -0.01% | 100 nM -1.05% | 833.33 nM -2.27% | 10000 nM -0.83%

CC(O)Cn1cnc2c1c(=O)n(C)c(=O)n2C (stereo not given) [Proxyphylline]
inactive: 1 nM -1.14% | 8.33 nM -0.86% | 100 nM -0.81% | 833.33 nM -0.51% | 10000 nM 0.19%

C/C(O)=C(\C#N)C(=O)Nc1ccc(C(F)(F)F)cc1 [teriflunomide]
inactive: 1 nM 3.27% | 8.33 nM 1.99% | 100 nM 1.22% | 833.33 nM -3.04% | 10000 nM 1.1%

O=C(Nc1c(Cl)cncc1Cl)c1ccc(OC(F)F)c(OCC2CC2)c1 [roflumilast]
inactive: 1 nM -0.45% | 8.33 nM 1.68% | 100 nM 0.72% | 833.33 nM -0.19% | 10000 nM 0.85%

[N-]=[N+]=CC(=O)CC[C@H](N)C(=O)O [6-diazo-5-oxo-L-norleucine]
inactive: 1 nM 0.69% | 8.33 nM 0.78% | 100 nM 0.86% | 833.33 nM 0.6% | 10000 nM -0.69%
